Screening data deposited in PubChem BioAssay by National Center for Advancing Translational Sciences (NCATS).
KinaseGlo FLuc – counter-screen: inhibitors of Kinase-Glo firefly luciferase; Q27757; Kinase-Glo luciferase, ATP luminescence, 8 min; Potency, µM (titrated, usually from 38.3 µM), inactives show top-dose activity change, negative = inhibition, actives largely listed as inhibitors; 200,000 tested, 0.28% active; AID 1379; note: % is set by controls: 0 for no effect and ±100 for the full control effect; nearly all actives have a fitted effect of over 60% in size
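Recombinant Kinase-Glo luciferase, 10 uM ATP (linear range), luciferin; imidazole pH 7.2 / KCl / MgCl2 / Tween / BSA buffer; 8 min RT; luminescence.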
SMN2 splice enh – SMN2 splice variant enhancement; AID 1458; HEK293 SMN2-luciferase splicing reporter, luminescence, 30-36 h; Potency, µM (titrated, usually from 46.1 µM), for the others: top-dose activity change, positive = activation, hits mostly activators; 210,000 tested, 2.8% active; note: % of control where 0% means no effect; nearly all actives have a fitted effect of over 55% in size
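HEK293 cells carry an SMN2 minigene-luciferase reporter in which exon 7 inclusion puts luciferase in frame. Cells were seeded at 2000 cells/well, attached for 10-12 hours, then exposed to compounds for 30-36 hours at 37C before ONE-Glo luminescence.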
FLuc modulator – firefly luciferase modulation, counter-screen for miR-21 project | P08659 | purified FLuc, Km substrates, luminescence inhibition | Potency, µM (highest dose often 57.5 µM), for the others: at the top dose activity change, negative = inhibition, actives largely listed as inhibitors | 360,000 tested, 6.9% active;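 note: plate controls were vehicle for no effect and reference inhibitor for full effect; nearly all actives have a fitted effect of over 55% in size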
Target sequence (P08659 whole entry, looked up): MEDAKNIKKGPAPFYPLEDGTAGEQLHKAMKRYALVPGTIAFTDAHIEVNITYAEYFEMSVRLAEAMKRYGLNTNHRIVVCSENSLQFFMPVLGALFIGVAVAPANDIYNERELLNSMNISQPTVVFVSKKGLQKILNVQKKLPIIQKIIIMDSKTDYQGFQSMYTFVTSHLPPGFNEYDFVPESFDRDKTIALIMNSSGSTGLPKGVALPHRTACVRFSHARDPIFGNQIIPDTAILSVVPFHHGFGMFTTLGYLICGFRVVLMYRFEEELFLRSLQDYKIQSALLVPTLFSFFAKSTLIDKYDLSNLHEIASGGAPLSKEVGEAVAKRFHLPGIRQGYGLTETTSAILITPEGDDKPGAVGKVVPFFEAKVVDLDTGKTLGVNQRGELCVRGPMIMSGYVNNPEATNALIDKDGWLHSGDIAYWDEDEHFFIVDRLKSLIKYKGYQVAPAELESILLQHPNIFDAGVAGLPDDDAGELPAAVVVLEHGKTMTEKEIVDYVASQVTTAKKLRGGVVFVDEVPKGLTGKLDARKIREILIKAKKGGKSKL
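Biochemical qHTS of compounds, final roughly 60 µM downward over six points, against 10 nM purified firefly luciferase using Km concentrations of substrates (10 uM D-luciferin, 10 uM ATP) in Tris acetate pH 7.5 buffer; luminescence output.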
ELG1 genotoxic – induces genotoxicity in HEK293T cells with luciferase-tagged ELG1 | HEK293T ELG1-luciferase reporter, luminescence, 16 h | Potency, µM (top dose mostly 46 µM), without a hit: at the top dose activity change, positive = activation, usual class: activators | 330,000 tested, 1.3% active | AID 504466; note: % of control where 0% means no effect; nearly all actives have a fitted effect of over 60% in size
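16 hr compound incubation (37 °C, 5% CO2) of HEK293T cells carrying luciferase-tagged ELG1; luciferase then measured by ONE-Glo luminescence after 30 min at RT.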
Rab9 prom act – activators of Rab9 promoter | Huh7 Rab9 promoter-luciferase reporter, luminescence, 24 h | Potency, µM (titrated, usually from 9.22 µM), without a hit: at the top dose activation, negative = inhibition, actives largely listed as activators | 320,000 tested, 2.8% active | AID 485297; note: % of control where 0% means no effect; nearly all actives have a fitted effect of over 60% in size
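Cell-based reporter: Huh7 stable for Rab9 promoter-driven luciferase, plated in reduced-serum medium with 10% FBS at 1500 cells/well, compound-treated 24 h at 37 °C, luminescence read after 10 min reagent.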
NPC1 prom act – activates the NPC1 promoter. Huh7 NPC1 promoter luciferase reporter, 24 h. Potency, µM (highest dose often 9.22 µM), for the others: top-dose activation, hits mostly activators. 320,000 tested, 2.4% active. AID 485313; note: % of control where 0% means no effect; nearly all actives have a fitted effect of over 60% in size
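Huh7 cells stably carrying NPC1 promoter–luciferase, plated in Opti-MEM with 10% FBS for 2 h, were exposed to compound in DMSO for 24 h at 37 °C; luciferase reagent was added for 10 min and luminescence read.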
* = called active by the depositor; ? = inconclusive; . = no result given; [ ] = remark or other dose. Hits are enriched below; roughly 7.5% of the tested compounds scored in any of these assays. Calls come from the whole dose curve; as a rule, active = well fitted curve in the direction sought with a large enough effect; inconclusive = small, poorly fitted or top-dose-only effect, or another doubt; inactive = no such curve, though single readings can be large; an effect the other way counts as inactive or inconclusive. Potency is the fitted concentration of half-maximal effect.

SMILES	KinaseGlo FLuc	SMN2 splice enh	FLuc modulator	ELG1 genotoxic	Rab9 prom act	NPC1 prom act
COc1cc(-c2nc3sc(C)c(C)c3c(=O)o2)cc(OC)c1OC	.	.	-0.2%	-2.8%	-1.8%	4.3%
COc1cccc(C(=O)Nc2cccc(-c3ccc(N4CCOCC4)nn3)c2)c1	.	.	2.13µM*	3.4%	?	?
Cn1c(/C(C#N)=C/c2cccc(O)c2)nc2ccccc21	-18.2%	?	13.5µM*	?	?	27.6%
Cc1ccc(Cn2c(=O)n(CCCCC(=O)NCc3ccccc3Cl)c(=O)c3ccccc32)cc1	.	13.4%	2.1%	.	.	.
COc1cccc(/C=C/C(=O)c2c(O)cc(C)oc2=O)c1O	-3.2%	-44.7%	?	?	-33.5%	-1.0%
Cc1cc(OCC(=O)NCC2(N3CCN(C)CC3)CCCCC2)cc(C)c1Cl	.	.	-1.8%	.	.	.
Cc1cc(-c2nnc(SCCC(=O)Nc3ccccc3)o2)no1	.	.	0.6%	-8.5%	-4.2%	-7.4%
Cc1cc(O)c(C(=O)/C=C/c2ccc(Cl)cc2)c(=O)o1	.	.	2.13µM*	2.2%	-2.7%[1.84 µM]	19.5%
CCOC(=O)Cc1csc(NC(=O)c2sc3nc4c(C)cc(C)cc4cc3c2N)n1	0.9%	22.4µM*	?	?	22.3%	18.1%
O=c1nc2ccccc2c2n1CC(CN1CCN(c3ccccc3)CC1)N2 (stereo not drawn)	.	-4.7%	.	.	.	.
COc1ccc(/C=C(\C#N)C(=O)c2cccn2C)cc1	.	.	1.51µM*	0.6%	-1.9%	-0.1%
C[C@@H]1CC=C[C@H]2[C@H]1C(=O)N(Cc1ccccc1)[C@H]2c1ccc(-c2ccc(F)cc2)cc1F	.	.	3.2%	-4.9%	-6.7%	-9.0%
CC1CCCCN1C(=O)CSc1nnc(-c2cccs2)o1 (stereo not drawn)	.	.	21.3µM*	?	2.24µM*	3.55µM*
COC(=O)c1ccc(NC(=O)Nc2ccc(F)cc2F)cc1	-5.7%	20µM*	7.57µM*	?	3.55µM*	?
Cc1ccc(N(CC(=O)Nc2cccc(F)c2)S(=O)(=O)c2cccs2)cc1	.	-0.6%	-9.9%	.	.	.
Cc1cc(SCC(=O)c2cccs2)nc2ccccc12	-0.6%	?	?	2.5%	25.8%	19.0%
Fc1ccc(CNc2ncnc3c2cnn3-c2ccccc2)cc1	-2.6%	-17.1%	?	.	.	.
CCOC(=O)c1c(C)[nH]c(C(=O)Nc2ccc(C)c(Cl)c2)c1C	-2.7%	11.2µM*	2.39µM*	?	3.98µM*	2µM*
CN(C)c1cccc(-c2csc(N3CCC(C(N)=O)CC3)n2)c1	.	.	.	9.3%	.	.
Nc1nc(CSC(=S)N2CCCCC2)nc(Nc2ccccc2)n1	4.3%	?	26.9µM*	?	?	29.5%
Cc1nc2nc(-c3ccc(F)cc3)cn2nc1C	.	.	2.13µM*	1.64µM*	0.282µM*	?
COc1ccc2nc(NC(=O)c3cc(=O)c4ccccc4o3)sc2c1	.	20.8%	1.69µM*	.	.	.
Cc1cc(C(=O)NCC(C)(C)N2CCOCC2)c(C)o1	.	.	-0.3%	1.7%	-5.6%	1.9%
CC(=O)c1cccc(OCc2cc(C(=O)N(C)C(C)c3ccccn3)no2)c1 (stereo not drawn)	.	.	4.3%	-5.4%	7.0%	1.9%
COC(=O)[C@@H](NC(=O)N1CCc2nc(COc3ccccc3)c3c(c2C1)CO[C@@H](C)C3)C(C)C	-2.6%[7.66 µM]	4.9%[9.22 µM]	.	.	.	.
SMILES	KinaseGlo FLuc	SMN2 splice enh	FLuc modulator	ELG1 genotoxic	Rab9 prom act	NPC1 prom act
CCOc1ccc(C2C(C(=O)c3cccs3)=C(O)C(=O)N2CCN2CCOCC2)cc1 (stereo not drawn)	.	.	-0.8%	1.0%	-0.2%	-4.4%
CCOC(=O)c1sc(-c2ccccc2)cc1N	-6.2%	?	13.5µM*	12.6µM*	?	?
c1coc(CNc2nc3ccccc3s2)c1	.	.	7.57µM*	?	?	1.58µM*
O=C(CNC(=O)c1cccs1)Nc1ccc2c(c1)OCCO2	.	.	6.01µM*	1.64µM*	1.12µM*	1.26µM*
COc1cccc(C(=O)/C=C/c2ccc(N3CCCCC3)c([N+](=O)[O-])c2)c1	-4.2%	-20.2%	8.49µM*	10.9%	-1.9%	-1.1%
CCCOC(=O)c1ccc(NC(=O)c2ccccc2OC)cc1	-2.7%	-18.1%	?	15.9%	14.0%	10.3%
COc1ccc(NC(=O)c2cnn(-c3ccccc3)c2C)cc1OC	.	.	10.7µM*	?	?	2.82µM*
c1coc(CNc2nc(-c3ccncc3)cs2)c1	0.2%	16.2%	?	-0.2%	15.2%	26.3%
Cc1ccc(S(=O)(=O)N(C)C)cc1NC(=O)C(C)OC(=O)C1CCC1 (stereo not drawn)	.	.	.	-0.5%	.	.
CN(C)CCn1c2c(c(SCC(=O)Nc3cccc4ccccc34)nc1=O)CCC2	.	.	2.4%	0.8%	-2.1%	1.0%
C/C(CC(=O)Nc1ccc(Cl)cc1C(F)(F)F)=N\NC(=O)c1ccccn1	.	.	1.3%	10.1%	-0.1%	-0.3%
Cc1ccccc1OCc1nc(-c2ccc(NC(=O)c3ccc4c(c3)OCO4)cc2)no1	-8.4%	-8.0%	?	9.3%	3.7%	19.2%
Cc1cc(C)cc(NC(=S)NCc2cccn2C)c1	-2.2%	0.5%	2.7%	-4.0%	-3.7%	18.0%
Cc1cc(C)nc(N/N=C/c2ccco2)n1	9.0%	?	?	10.1%	-2.9%	10.0%
Cc1ccc(NC(=O)CSc2nc3ccccc3n2CC(=O)N2CCC(C)CC2)cc1C	.	.	-13.5%	.	.	.
O=C(N=Nc1ccc(NOC(=O)c2ccccc2Br)cc1)c1ccccc1O	-20.8%	-29.0%	8.49µM*	2.7%	?	?
S=C(c1ccc(-c2cccc(Cl)c2)o1)N1CCCCC1	-0.4%	11.2µM*	2.69µM*	?	2.51µM*	3.55µM*
Cc1ccccc1-c1noc(-c2ccc(Cl)cc2)n1	-13.2%	11.2µM*	1.07µM*	?	2.82µM*	3.98µM*
O=Cc1cn(-c2ccccc2)nc1-c1ccncc1	1.5%	?	-18.8%	1.0%	-0.5%	1.5%
CC[C@]12c3[nH]c4cc(CCC(=O)N(C)C)ccc4c3CCN1C(=O)[C@@H](CC(=O)NCCCn1ccnc1)C[C@@H]2C(=O)N1CCN(C(=O)c2ccco2)CC1	.	.	.	-3.5%	.	.
COc1ccccc1C1=NOC(CN2C(=O)c3ccccc3S2(=O)=O)C1 (stereo not drawn)	.	.	8.49µM*	?	3.98µM*	2.82µM*
O=C(Nc1nc2ccc(F)cc2s1)C1=COCCO1	.	.	0.426µM*	?	0.282µM*	0.708µM*
COc1ccc(NC(=O)c2cc(-c3ccccc3OC)on2)cc1	0.0%	?	9.53µM*	?	0.2%	-3.2%
CC(=O)Nc1ccc(-c2csc(Nc3cc(C)ccn3)n2)cc1	-1.4%	-57.8%	15.1µM*	-13.6%	11.0%	?
